Source: the supplement of paper PMC6555819

Experiments:
Test in all cases: PBM binding z-score (relative to random genomic background probes); higher = stronger binding; sequences stand for … in GC…GCGATTGACAGCGTAGAATGAAGG
[1] = system: FXR:RXRa (NR concentration 270 nM, RXRa partner concentration 90 nM)
In short: (§1)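 Probes were double-stranded and carried 34-nt variable regions with direct-repeat seeds, single-nucleotide variants, half-site ablations and random human genomic background sequences, printed on custom Agilent 4×180K protein-binding microarrays. Arrays were incubated 1 h with ligand-free nuclear receptor dimers in PBS pH 7.4, 2% milk, 0.02% Triton X-100, 1 mM DTT, 0.2 mg/mL BSA and 0.4 mg/ml salmon testes DNA. Antibodies against each partner (one per run) detected binding, and scanned fluorescence was regression-normalized. Binding z-scores use the random background probes as reference.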

[2] = system: LXRa:RXRa (NR concentration 270 nM, RXRa partner concentration 90 nM)
In short: as §1

[3] = system: LXRa homodimer (NR concentration 270 nM)
In short: as §1

[4] = system: LXRb:RXRa (NR concentration 270 nM, RXRa partner concentration 90 nM)
In short: as §1

[5] = system: LXRb homodimer (NR concentration 270 nM)
In short: as §1

[6] = system: PPARa:RXRa (NR concentration 270 nM, RXRa partner concentration 90 nM)
In short: as §1

[7] = system: PPARg:RXRa (NR concentration 180 nM, RXRa partner concentration 90 nM)
In short: as §1

[8] = system: PPARg:RXRa 270nM:90nM, anti-RXR (NR concentration 270 nM, RXRa partner concentration 90 nM)
In short: as §1

[9] = system: PPARg:RXRa 30nM:10nM, anti-RXR (NR concentration 30 nM, RXRa partner concentration 10 nM)
In short: as §1

[10] = system: PPARg:RXRa 90nM:30nM, anti-RXR (NR concentration 90 nM, RXRa partner concentration 30 nM)
In short: as §1

[11] = system: PPARg:RXRa DBDmut IVT, anti-RXR (DBD mutation: RXRa K156A/R161A, NR concentration 270 nM, RXRa partner concentration 90 nM)
In short: as §1

[12] = system: PPARg:RXRa IVT, anti-PPARg (NR concentration 270 nM, RXRa partner concentration 90 nM)
In short: as §1

[13] = system: PPARg DBDmut:RXRa IVT, anti-PPARg (DBD mutation: PPARg1 K132A/R137A, NR concentration 270 nM, RXRa partner concentration 90 nM)
In short: as §1

[14] = system: PPARg DBDmut IVT, anti-PPARg (DBD mutation: PPARg1 K132A/R137A, NR concentration 270 nM)
In short: as §1

[15] = system: PPARg homodimer (NR concentration 180 nM)
In short: as §1

[16] = system: PXR:RXRa (NR concentration 270 nM, RXRa partner concentration 90 nM)
In short: as §1

[17] = system: PXR homodimer (NR concentration 270 nM)
In short: as §1

[18] = system: RARa:RXR (NR concentration 270 nM, RXRa partner concentration 90 nM)
In short: as §1

[19] = system: RARa homodimer (NR concentration 270 nM)
In short: as §1

[20] = system: RARb:RXRa (NR concentration 270 nM, RXRa partner concentration 90 nM)
In short: as §1

| Sequence | PBM binding z-score [1] | PBM binding z-score [2] | PBM binding z-score [3] | PBM binding z-score [4] | PBM binding z-score [5] | PBM binding z-score [6] | PBM binding z-score [7] | PBM binding z-score [8] | PBM binding z-score [9] | PBM binding z-score [10] | PBM binding z-score [11] | PBM binding z-score [12] | PBM binding z-score [13] | PBM binding z-score [14] | PBM binding z-score [15] | PBM binding z-score [16] | PBM binding z-score [17] | PBM binding z-score [18] | PBM binding z-score [19] | PBM binding z-score [20] |
| --- | --- | --- | --- | --- | --- | --- | --- | --- | --- | --- | --- | --- | --- | --- | --- | --- | --- | --- | --- | --- |
| ACCTCTAGGTAACAAGTTCAGTGAAAGAGAGGAC | 0.245 | 0.295 | 0.188 | 0.426 | -0.0173 | 1.02 | 1.18 | 1.5 | 0.452 | 1.29 | 3.28 | 2.07 | 0.823 | 0.266 | 0.609 | 1.57 | 1.32 | 0.59 | -0.291 | 1.51 |
| CCCACTGGGCCATCAGGTCATTGATATCAACGTT | 1.16 | 1.11 | 1.5 | 1.63 | -0.17 | 2.74 | 2.87 | 3.57 | 1.18 | 2.86 | 3.84 | 5.07 | 0.243 | 0.0844 | 2.19 | 1.57 | 0.893 | 1.95 | 0.424 | 2.04 |
| GCAGACAGGTCAAACGCAGGTAACTCAGGGTGGC | 6.46 | 4.96 | 1.47 | 3.62 | 0.592 | 5.06 | 3.15 | 3.59 | 0.933 | 2.14 | 2.15 | 1.91 | 0.427 | -0.842 | 2 | 3.06 | -0.42 | 4.18 | -0.318 | 4.17 |
| TATCGGAGGACACGAAAGGTCAGAGCTCGACATC | 3.35 | 4.54 | 4.27 | 3.43 | 0.855 | 3.93 | 2.18 | 2.81 | 1.03 | 2.13 | 0.425 | 2.37 | 0.89 | 0.344 | 2.86 | 4.25 | 0.981 | 4.73 | 1.49 | 4.37 |
| CATCCAGGGTCAGCTAGGCCAGAGTAGGGACGGC | 4.57 | 3.12 | -0.152 | 2.1 | 0.239 | 4.34 | 2.97 | 3.3 | 0.549 | 1.89 | 0.695 | 2.52 | 0.576 | 0.124 | 1.54 | 2.31 | -0.182 | 3.25 | 0.407 | 4.03 |
| CCGAGTAGGTTATCGGGCATTCAGGCAACGGTGA | 0.12 | 0.322 | 0.154 | -0.0205 | -0.739 | 1.32 | 1.8 | 2.7 | 0.915 | 1.54 | 2.93 | 2.72 | -1.04 | -1.21 | 0.257 | -0.121 | -0.43 | 0.241 | 0.0766 | 0.742 |
| AGAACGAGGGCACGCTGAGGTGATAGCAGAGTAG | 1.52 | 0.73 | -0.584 | 0.0618 | -1 | 2.18 | 2.3 | 2.19 | 0.193 | 1.29 | 4.07 | 4.06 | 1.26 | 0.179 | 0.573 | 0.989 | -0.0676 | 1.66 | -0.189 | 2.66 |
| TCATACAGGTAAAGGTGAAAGTCGAACGATATGA | 1.17 | 1.57 | 0.0169 | 1.44 | 0.312 | 3.08 | 2.39 | 3.81 | 4.26 | 4.38 | 2.37 | 2.45 | 1.8 | 0.696 | 0.957 | 1.03 | 0.178 | 1.82 | 1.18 | 2.19 |
| GGAACGAGGGCAAAGTTGACAGCATCTGTCGACG | 2.02 | 1.27 | -0.425 | 1.25 | -0.409 | 4.78 | 8.22 | 7.66 | 7.72 | 8.34 | 4.28 | 4.82 | 1.12 | 0.308 | 0.924 | 1.91 | 0.0135 | 2.66 | -0.5 | 2.65 |
| GGAACGAGGGCATTCGAGTTGATTGCATGGCGAT | 0.926 | 1.7 | -0.316 | 0.105 | -0.391 | 1.4 | 0.653 | 0.598 | -0.244 | 0.242 | 2.85 | 2.45 | 0.178 | -0.205 | -0.105 | 3.88 | 1.55 | 1.03 | -0.634 | 1.84 |
| GCATATAGGGAATACAAGGTGAAAGTCCGATTGT | 0.23 | -0.211 | -0.101 | -0.103 | -0.489 | 0.924 | 0.818 | 0.797 | 0.0214 | 0.338 | 1.83 | 1.35 | 0.819 | -0.152 | 0.308 | 0.0196 | -0.0382 | 1.58 | 0.263 | 0.266 |
| TAGCCTAAGTCAGATCGGGCCAGTATACGCTATA | 0.0829 | -0.914 | -0.748 | -0.879 | -0.805 | -0.43 | 0.157 | -0.628 | -0.321 | -0.556 | -0.799 | -0.632 | -0.42 | -0.19 | -0.984 | -0.436 | -0.363 | -0.593 | -0.92 | -0.258 |
| ATCGAAAGTTCGACGAGGTGAGTATACACCGTTT | 0.939 | 0.833 | -0.161 | 0.494 | 0.233 | 1.18 | 0.693 | 0.561 | 0.0902 | 0.117 | -0.191 | 0.687 | 0.332 | 1.16 | 0.996 | 1.42 | 2.24 | 1.03 | -0.0858 | 2.32 |
| CCTTACGGGTCACTCCTGGTTATAGCATCGGAGT | 4.24 | 5.52 | -0.0362 | 3.01 | 0.134 | 4.2 | 2.76 | 3.54 | 0.987 | 2.25 | 2.58 | 3.35 | 0.273 | -0.731 | 1.77 | 2.67 | 0.0261 | 3.18 | 0.288 | 3.55 |
